Inconclusive results are not listed. Active and inactive are the calls of the source. The call rests on the fitted dose curve; in most records, active means well fitted inhibition curve with a large enough effect; inconclusive means small, poorly fitted or top-dose-only effect; inactive means flat fitted curve, though single readings scatter.
Columns and labels:
Assay in all cases: qHTS assay to identify novel small-molecules to repurpose for Merkel cell carcinoma treatment (AID 1296009); further: nearly all actives have a fitted effect of over 60% in size
MCC-26 = settings: MCC and control cell lines, CellTiter-Glo viability, 72 h; series mostly up to 46 µM
Outline: (§1)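 Cells were treated for 72 hr at 37 degree celsius with compounds in 8- or 11-point dose response. Viability was read by CellTiter-Glo luminescence, normalized to no-cell (cytotoxicity) and DMSO controls.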

MKL-1 = settings: MCC and control cell lines, CellTiter-Glo viability, 72 h; series mostly up to 46 µM
Outline: as §1

MKL-2 = settings: MCC and control cell lines, CellTiter-Glo viability, 72 h; series mostly up to 46 µM
Outline: as §1

NIH3T3 = settings: MCC and control cell lines, CellTiter-Glo viability, 72 h; at 44.8 µM (top of the series) unless noted
Outline: as §1

UISO = settings: MCC and control cell lines, CellTiter-Glo viability, 72 h; series mostly up to 46 µM
Outline: as §1

WaGa = settings: MCC and control cell lines, CellTiter-Glo viability, 72 h; series mostly up to 46 µM
Outline: as §1

Measured: Potency

CCCCCCCCCCCCc1ccc(S(=O)(=O)Nc2nncs2)cc1
inactive: all assays above

Cc1ccc(O)c(C(CCN(C(C)C)C(C)C)c2ccccc2)c1 (stereo not given)
inactive: all assays above

Cc1nc(NC(=O)N2CCC[C@@H]2C(N)=O)sc1-c1ccnc(C(C)(C)C(F)(F)F)c1
inactive: MCC-26 | MKL-1

C[C@@H]1[C@H](C)CC[C@]2(C(=O)O)CC[C@]3(C)C(=CC[C@@H]4[C@@]5(C)C[C@@H](O)[C@H](O)[C@@](C)(CO)[C@H]5CC[C@]43C)[C@@H]12
inactive: all assays above

CC(C)(O)[C@H]1CC[C@@](C)([C@H]2[C@@H](O)C[C@@]3(C)[C@@H]4C[C@H](O[C@@H]5O[C@H](CO)[C@@H](O)[C@H](O)[C@@H]5O)[C@H]5C(C)(C)[C@@H](O[C@@H]6OC[C@@H](O)[C@H](O)[C@@H]6O)CC[C@@]56C[C@@]46CC[C@]23C)O1
inactive: all assays above

CC1(C)[C@H](O[C@H]2O[C@H](C(=O)O)[C@@H](O)[C@H](O)[C@H]2O[C@@H]2O[C@H](C(=O)O)[C@@H](O)[C@H](O)[C@H]2O)CC[C@@]2(C)[C@H]1CC[C@]1(C)[C@H]2C(=O)C=C2[C@H]3C[C@@](C)(C(=O)O)CC[C@]3(C)CC[C@]21C
inactive: all assays above

CC(C)Oc1ccc(C(=O)N[C@H](CNC(=O)CN(C)C)Cc2ccc(-c3cn4cccc([C@H](C)O)c4n3)cc2)cc1Cl
inactive: MCC-26 | MKL-1 | MKL-2

Source: PubChem BioAssay (NCATS)
